# Results: PubChem BioAssay (Tox21)
# Calls of active or inactive are those of the source. Where a call stands in place of a potency, no number is given. Unless noted, the call rests on the fitted dose curve; in most records, active means well fitted curve in the direction sought with a large enough effect in the repeat runs; inconclusive means weak or mixed curves; inactive means no such curve, though single readings can be large; an effect the other way counts as inactive or inconclusive.
# Legend:
# [1] = qHTS assay to identify small molecule antagonists of the thyroid receptor (TR) signaling pathway - cell viability counter screen (AID 743064); further: nearly all actives have a fitted effect of over 50% in size; further: potency means the concentration at half of the fitted maximal effect
# Procedure, shortened: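 GH3.TRE-Luc rat pituitary cells carrying a TRE-luciferase reporter were treated with compound plus 1 nM T3 (final) for 23.5 h at 37 °C. Viability was then read in the same wells by CellTiter-Fluor fluorescence after a further 30 min.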
# [2] = tested on: thyroid hormone receptor (rat, GH3 cells); assay: qHTS assay to identify small molecule agonists of the thyroid receptor (TR) signaling pathway (AID 743066; calls by dose curve)
# [3] = qHTS assay to identify small molecule antagonists of the estrogen receptor alpha (ER-alpha) signaling pathway - cell viability counter screen (AID 743074; calls by dose curve;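 further: HEK293 cells carrying ER-alpha-UAS-bla reporter stimulated with 17beta-estradiol; nearly all actives have a fitted effect of over 45% in size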)
# [4] = qHTS assay to identify small molecule antagonists of the estrogen receptor alpha (ER-alpha) signaling pathway using the BG1 cell line - cell viability counter screen (AID 743081);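 further: compound given together with 17beta-estradiol as the ER stimulus; nearly all actives have a fitted effect of over 45% in size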; further: potency means the concentration at half of the fitted maximal effect
# [5] = biological target: Aromatase (Homo sapiens) (UniProt P11511); assay: qHTS assay to identify aromatase inhibitors (AID 743083); further: nearly all actives have a fitted effect of over 55% in size; further: potency means the concentration at half of the fitted maximal effect
# [6] = qHTS assay to identify aromatase inhibitors - cell viability counter screen (AID 743084);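 further: cells stimulated with testosterone during compound exposure; nearly all actives have a fitted effect of over 55% in size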; further: potency means the concentration at half of the fitted maximal effect
# [7] = biological target: Aryl hydrocarbon receptor (Homo sapiens) (UniProt P35869); assay: qHTS assay to identify small molecule that activate the aryl hydrocarbon receptor (AhR) signaling pathway (AID 743085);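 further: HG2L7.5c1 human HepG2 liver cells with stably integrated DRE-driven firefly reporter; series mostly up to about 70 µM; nearly all actives have a fitted effect of over 15% in size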
# Procedure, shortened: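 HepG2 cells (HG2L7.5c1) stably carrying a firefly luciferase reporter driven by 20 dioxin responsive elements were exposed to compound for 24 h at 37C after a 5 h settling period; luminescence rise (ONE-Glo) indicated activation.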
# [8] = qHTS assay to identify small molecule that activate the aryl hydrocarbon receptor (AhR) signaling pathway - cell viability counter screen (AID 743086); further: nearly all actives have a fitted effect of over 45% in size; further: potency means the concentration at half of the fitted maximal effect
# Procedure, shortened: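 Cytotoxicity counter screen: CellTiter-Fluor signal (30 min, 37 C) in 4000 HepG2 cells/well carrying the DRE-luciferase reporter, following 24 h compound exposure at 37 C.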
# [9] = biological target: Peroxisome proliferator-activated receptor gamma (Homo sapiens) (UniProt P37231); assay: qHTS assay to identify small molecule agonists of the peroxisome proliferator-activated receptor gamma (PPARg) signaling pathway (AID 743094; active means well fitted activation curve with a large enough effect in the signal ratio in the repeat runs, not every such curve was filed as active; inconclusive means weak or mixed curves, or effect the other way; inactive means no such curve, though single readings can be large or run the other way; the % refers to the signal ratio)
# Procedure, shortened: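 Stably transfected HEK293H cells (GeneBLAzer PPARg UAS-bla) were incubated with test substances for 17 h at 37C after a 5 h pre-incubation; beta-lactamase activity was then detected by FRET substrate fluorescence.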
# [10] = qHTS assay to identify small molecule antagonists of the peroxisome proliferator-activated receptor gamma (PPARg) signaling pathway - cell viability counter screen (AID 743194); further: nearly all actives have a fitted effect of over 55% in size
# Procedure, shortened: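 Viability was measured as CellTiter-Glo luminescence in GeneBLAzer PPARg UAS-bla HEK293H cells. These cells had been exposed 17 h at 37 C to compounds together with rosiglitazone at 50 nM final, with the beta-lactamase readout taken in the same wells.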
# [11] = qHTS assay for small molecule agonists of the antioxidant response element (ARE) signaling pathway - cell viability counter screen (AID 743203; calls by dose curve; further: nearly all actives have a fitted effect of over 55% in size)
# Procedure, shortened: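 Cells (ARE-bla HepG2, 2,000/well) receive DMSO-dissolved compounds after a 5 hrs rest. Plates incubate 16 hrs at 37C/5% CO2. CellTiter-Glo luminescence is then recorded after 30 min at room temperature.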
# [12] = qHTS assay for small molecule activators of the heat shock response signaling pathway - cell viability counter screen (AID 743209); further: nearly all actives have a fitted effect of over 50% in size
# Procedure, shortened: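 Quantitative HTS format, Tox21 10K library. HeLa cells carrying an HSE-driven beta-lactamase reporter were treated 5 h at 37 C, then assessed for viability by CellTiter-Glo luminescence.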
# [13] = qHTS assay for small molecule activators of the heat shock response signaling pathway (AID 743210; active means well fitted activation curve with a large enough effect in the signal ratio in the repeat runs, with a control signal flat, not every such curve was filed as active; inconclusive means weak or mixed curves; the % refers to the signal ratio;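 further: HeLa cells with beta-lactamase reporter driven by heat shock elements; series mostly up to about 63 µM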)
# Procedure, shortened: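 HeLa HSE-bla cells, overnight plating; cpd in DMSO 5 h, 37 C; LiveBLAzer B/G FRET substrate 2.5 h RT; fluorescence intensity read.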
# [14] = biological target: Estrogen receptor (Homo sapiens) (UniProt P03372); assay: qHTS assay to identify small molecule antagonists of the estrogen receptor alpha (ER-alpha) signaling pathway (AID 743069; active means well fitted curve in the direction sought with a large enough effect in the signal ratio in the repeat runs, not every such curve was filed as active; inconclusive means weak or mixed curves, or effect the other way; inactive means no such curve, though single readings can be large or run the other way; the % refers to the signal ratio; further: potency means the concentration at half of the fitted maximal effect)
# Procedure, shortened: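 ER-alpha-UAS-bla GripTite HEK293 line; 2% charcoal-stripped FBS overnight; plated, 4 hr 37C/5% CO2; cpd in DMSO + 17beta-estradiol, 18 hr 37C; LiveBLAzer B/G FRET substrate 2 hr RT; fluorescence intensity.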
# [15] = biological target: Estrogen receptor (Homo sapiens) (UniProt P03372); assay: qHTS assay to identify small molecule agonists of the estrogen receptor alpha (ER-alpha) signaling pathway (AID 743075; calls by dose curve;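 further: HEK293 GripTite cells with ER-alpha and UAS-driven beta-lactamase reporter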; further: potency means the concentration at half of the fitted maximal effect)
# [16] = biological target: Estrogen receptor (Homo sapiens) (UniProt P03372); assay: qHTS assay to identify small molecule agonists of the estrogen receptor alpha (ER-alpha) signaling pathway using the BG1 cell line (AID 743079); further: nearly all actives have a fitted effect of over 20% in size; further: potency means the concentration at half of the fitted maximal effect
# [17] = qHTS assay to identify small molecule antagonists of the estrogen receptor alpha (ER-alpha) signaling pathway using the BG1 cell line (AID 743080; calls by dose curve;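 further: BG1 cells stimulated with 17beta-estradiol alongside compound; series mostly up to about 70 µM; nearly all actives have a fitted effect of over 25% in size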)
# Procedure, shortened: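 Luciferase inhibition measured with ONE-Glo after 30 min at RT in BG1Luc4E2 cells given test compounds and 17beta-estradiol for 21.5 h at 37 C; CellTiter-Fluor viability read in the same wells beforehand.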
# [18] = qHTS assay to identify small molecule antagonists of the thyroid receptor (TR) signaling pathway (AID 743065); further: nearly all actives have a fitted effect of over 55% in size; further: potency means the concentration at half of the fitted maximal effect
# Procedure, shortened: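 Antagonism measured as loss of luciferase signal in GH3 cells stably carrying a TRE-luciferase reporter, co-treated with compound and T3 (1 nM final) for 23.5 h at 37 C. Viability was read in the same well by CellTiter-Fluor.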
# [19] = qHTS assay for small molecule agonists of the antioxidant response element (ARE) signaling pathway (AID 743202; active means well fitted activation curve with a large enough effect in the signal ratio in the repeat runs, not every such curve was filed as active; inconclusive means weak or mixed curves, or effect the other way; inactive means no such curve, though single readings can be large or run the other way; the % refers to the signal ratio; further: potency means the concentration at half of the fitted maximal effect)
# Procedure, shortened: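 Quantitative high-throughput format in HepG2 cells bearing an integrated ARE-beta-lactamase reporter. Compound exposure lasted 16 h at 37 C, and fluorescence was read 2 h after adding LiveBLAzer B/G substrate at room temperature.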
# [20] = biological target: Peroxisome proliferator-activated receptor gamma (Homo sapiens) (UniProt P37231); assay: qHTS assay to identify small molecule antagonists of the peroxisome proliferator-activated receptor gamma (PPARg) signaling pathway (AID 743191; calls by dose curve; further: series mostly up to about 63 µM; nearly all actives have a fitted effect of over 30% in size)
# Procedure, shortened: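 Beta-lactamase reporter under UAS control in HEK293H PPARg-bla cells; compound treatment 17 h at 37C. Read-out: fluorescence intensity after 1 h room-temperature incubation with LiveBLAzer B/G FRET substrate.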
# Sequence of Estrogen receptor (Homo sapiens) (P03372 whole entry, looked up): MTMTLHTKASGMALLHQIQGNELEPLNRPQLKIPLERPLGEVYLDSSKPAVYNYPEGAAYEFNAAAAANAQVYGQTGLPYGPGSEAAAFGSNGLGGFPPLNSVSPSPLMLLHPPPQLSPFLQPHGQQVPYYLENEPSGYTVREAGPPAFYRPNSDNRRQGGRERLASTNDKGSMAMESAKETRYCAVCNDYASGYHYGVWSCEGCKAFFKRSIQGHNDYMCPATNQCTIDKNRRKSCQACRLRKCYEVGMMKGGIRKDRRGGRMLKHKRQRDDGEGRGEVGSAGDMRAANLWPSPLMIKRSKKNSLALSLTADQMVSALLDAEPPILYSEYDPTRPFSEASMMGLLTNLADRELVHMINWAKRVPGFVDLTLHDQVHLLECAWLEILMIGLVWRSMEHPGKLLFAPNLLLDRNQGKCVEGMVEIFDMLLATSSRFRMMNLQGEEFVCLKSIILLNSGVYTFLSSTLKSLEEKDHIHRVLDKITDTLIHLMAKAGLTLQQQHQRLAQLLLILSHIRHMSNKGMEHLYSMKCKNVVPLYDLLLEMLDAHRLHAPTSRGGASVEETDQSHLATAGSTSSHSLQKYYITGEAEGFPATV
# Sequence of Aromatase (Homo sapiens) (P11511 whole entry, looked up): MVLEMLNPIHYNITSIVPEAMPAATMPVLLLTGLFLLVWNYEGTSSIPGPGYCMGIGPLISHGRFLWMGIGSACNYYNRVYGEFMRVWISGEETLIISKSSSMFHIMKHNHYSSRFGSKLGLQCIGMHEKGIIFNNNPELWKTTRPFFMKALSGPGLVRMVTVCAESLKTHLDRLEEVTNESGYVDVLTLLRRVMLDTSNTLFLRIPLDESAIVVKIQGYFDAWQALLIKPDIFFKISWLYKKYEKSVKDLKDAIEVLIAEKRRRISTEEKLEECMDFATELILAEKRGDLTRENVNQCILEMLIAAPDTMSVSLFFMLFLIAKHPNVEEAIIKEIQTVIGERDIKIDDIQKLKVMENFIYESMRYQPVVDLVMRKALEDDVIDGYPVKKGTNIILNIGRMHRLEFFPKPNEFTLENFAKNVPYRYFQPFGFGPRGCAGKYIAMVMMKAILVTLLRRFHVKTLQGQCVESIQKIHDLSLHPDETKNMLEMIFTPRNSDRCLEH
# Sequence of Peroxisome proliferator-activated receptor gamma (Homo sapiens) (P37231 whole entry, looked up): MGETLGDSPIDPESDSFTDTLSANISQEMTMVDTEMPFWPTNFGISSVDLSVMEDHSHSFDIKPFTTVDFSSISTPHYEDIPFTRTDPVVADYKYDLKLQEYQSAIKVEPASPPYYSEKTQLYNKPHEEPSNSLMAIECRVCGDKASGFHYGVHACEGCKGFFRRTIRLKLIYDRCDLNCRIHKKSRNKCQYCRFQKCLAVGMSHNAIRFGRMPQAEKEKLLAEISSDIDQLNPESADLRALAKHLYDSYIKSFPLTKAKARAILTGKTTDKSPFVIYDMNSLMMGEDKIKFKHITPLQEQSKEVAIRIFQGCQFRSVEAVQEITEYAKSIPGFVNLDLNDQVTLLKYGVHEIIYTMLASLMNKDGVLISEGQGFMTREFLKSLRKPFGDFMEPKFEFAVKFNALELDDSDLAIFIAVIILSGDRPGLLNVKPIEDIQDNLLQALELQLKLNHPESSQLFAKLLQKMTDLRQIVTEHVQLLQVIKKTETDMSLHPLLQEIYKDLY
# Sequence of Aryl hydrocarbon receptor (Homo sapiens) (P35869 whole entry, looked up): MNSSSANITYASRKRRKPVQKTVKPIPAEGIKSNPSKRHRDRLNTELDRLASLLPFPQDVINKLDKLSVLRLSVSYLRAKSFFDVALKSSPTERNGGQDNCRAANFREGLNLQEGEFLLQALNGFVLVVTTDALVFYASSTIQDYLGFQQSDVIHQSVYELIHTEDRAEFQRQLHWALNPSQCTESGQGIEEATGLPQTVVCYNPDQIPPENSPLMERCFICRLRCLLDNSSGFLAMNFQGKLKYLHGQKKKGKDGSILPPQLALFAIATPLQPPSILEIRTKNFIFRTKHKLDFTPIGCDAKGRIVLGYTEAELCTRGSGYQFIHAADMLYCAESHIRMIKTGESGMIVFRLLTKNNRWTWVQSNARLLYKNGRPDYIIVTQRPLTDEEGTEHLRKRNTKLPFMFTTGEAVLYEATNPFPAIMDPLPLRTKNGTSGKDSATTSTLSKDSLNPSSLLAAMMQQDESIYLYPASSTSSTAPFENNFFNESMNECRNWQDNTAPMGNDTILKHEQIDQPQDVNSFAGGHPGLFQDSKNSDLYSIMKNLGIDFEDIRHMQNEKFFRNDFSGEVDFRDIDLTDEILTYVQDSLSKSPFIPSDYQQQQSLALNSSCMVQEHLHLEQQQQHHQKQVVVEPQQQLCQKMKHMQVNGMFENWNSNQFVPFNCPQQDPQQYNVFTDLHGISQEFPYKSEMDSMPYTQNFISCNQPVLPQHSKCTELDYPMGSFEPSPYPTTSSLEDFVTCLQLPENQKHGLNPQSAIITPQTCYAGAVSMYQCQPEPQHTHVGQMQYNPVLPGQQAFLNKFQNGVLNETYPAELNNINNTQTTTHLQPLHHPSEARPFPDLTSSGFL
SMILES,Potency [1],Potency [2],outcome [3],Potency [4],Potency [5],Potency [6],Potency [7],Potency [8],Potency [9],Potency [10],Potency [11],Potency [12],outcome [13],Potency [14],Potency [15],Potency [16],Potency [17],Potency [18],Potency [19],Potency [20]
Cc1cc(C)c(S(=O)(=O)O)cc1N=Nc1cc(S(=O)(=O)O)c2ccccc2c1O,34.4 µM (active),inactive,inactive,54.5 µM (active),inactive,24.3 µM (active),inactive,27.3 µM (active),inactive,inactive,inactive,inactive,inactive,,,,,,,
CC1=CCC(C(C)C)C=C1 (stereo not given),inactive,,inactive,inactive,inactive,inactive,inactive,inactive,inactive,inactive,inactive,inactive,inactive,inactive,inactive,inactive,inactive,,,
CC(C)CC=O,,inactive,inactive,inactive,inactive,inactive,inactive,inactive,inactive,,inactive,inactive,inactive,inactive,inactive,inactive,inactive,inactive,inactive,
Oc1ccc(Cc2ccccc2)cc1,inactive,inactive,inactive,inactive,,,,inactive,,inactive,inactive,inactive,,,,,,,,
CN1CCN(C2=Nc3ccccc3Sc3ccc(Cl)cc32)CC1,13.3 µM (active),,inactive,inactive,inactive,inactive,inactive,inactive,,inactive,inactive,inactive,inactive,,,,,,inactive,
CCOc1ccc(NC(=O)CC(C)=O)cc1,inactive,,inactive,inactive,inactive,inactive,,inactive,,inactive,inactive,inactive,inactive,,,,,,inactive,
CC(C)(C)c1cc(O)c(C(C)(C)C)cc1O,48.6 µM (active),,inactive,inactive,21.7 µM (active),,,inactive,inactive,,,inactive,inactive,43.6 µM [inconclusive] (active),inactive,,,,,
CC(C)(C)c1cc(CCC(=O)OCC(COC(=O)CCc2cc(C(C)(C)C)c(O)c(C(C)(C)C)c2)(COC(=O)CCc2cc(C(C)(C)C)c(O)c(C(C)(C)C)c2)COC(=O)CCc2cc(C(C)(C)C)c(O)c(C(C)(C)C)c2)cc(C(C)(C)C)c1O,,inactive,inactive,inactive,inactive,inactive,inactive,inactive,inactive,inactive,inactive,inactive,inactive,inactive,0.0074 µM [inconclusive] (active),4.11 µM (active),inactive,inactive,inactive,
CCCC(C)C,inactive,,inactive,inactive,inactive,,,inactive,inactive,inactive,inactive,inactive,inactive,inactive,inactive,inactive,inactive,,inactive,
COc1ccc([C@@H]2Sc3ccccc3N(CCN(C)C)C(=O)[C@@H]2OC(C)=O)cc1,23.7 µM (active),,,,,,,inactive,,inactive,inactive,inactive,inactive,,,,,,inactive,
CC(=O)/C(C)=C/C1C(C)=CCCC1(C)C (stereo not given),inactive,,inactive,inactive,inactive,inactive,inactive,inactive,inactive,inactive,inactive,inactive,inactive,inactive,inactive,inactive,inactive,,inactive,inactive
CCCCCCOC(=O)CCC,inactive,,,inactive,inactive,inactive,inactive,inactive,inactive,inactive,inactive,inactive,inactive,,,,,,inactive,
Cc1cc(O)ccc1N,30.8 µM (active),,inactive,inactive,54.8 µM (active),54.8 µM (active),,inactive,inactive,inactive,inactive,inactive,,inactive,inactive,inactive,,,21.8 µM (active),
CC(C)c1ccc2c(C(C)C)cc(C(C)C)c(S(=O)(=O)O)c2c1,,inactive,inactive,inactive,inactive,inactive,inactive,inactive,inactive,inactive,,inactive,inactive,inactive,inactive,inactive,inactive,63.2 µM (active),,
CC[C@@H]1C[C@H](N(Cc2cc(C(F)(F)F)cc(C(F)(F)F)c2)C(C)=O)c2cc(C(F)(F)F)ccc2N1C(=O)OC(C)C,,inactive,inactive,,,,,inactive,inactive,inactive,inactive,inactive,inactive,inactive,inactive,inactive,inactive,inactive,,inactive
CCCOc1ccc2nc(NC(=O)OC)[nH]c2c1,,inactive,inactive,inactive,inactive,inactive,,inactive,inactive,,inactive,inactive,inactive,inactive,,inactive,inactive,0.422 µM (active),,inactive
CCCC(=O)OCC,,inactive,inactive,inactive,inactive,inactive,inactive,inactive,inactive,,inactive,inactive,inactive,inactive,inactive,inactive,inactive,inactive,,inactive
Cl/C(=C\n1cncn1)c1ccc(Cl)cc1Cl,inactive,inactive,inactive,inactive,,inactive,inactive,inactive,inactive,inactive,inactive,inactive,inactive,,,,,,,
